Hits are enriched below; roughly 21% of the tested compounds scored in any of these assays.
IL1B secr inh = blocks inflammasome-driven IL-1 beta release | THP-1 LPS/ATP IL-1B secretion, AlphaLISA, 16 h; active compounds read low | activity change, % at 57.5 µM | actives 4.7% (n = 360,000) | AID 743279; in the data active = activity change below about -50%; inconclusive = mostly about -30% to -49%
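THP-1 cells pretreated 1 hr with compounds (up to 57.5 uM final), then stimulated with LPS (250 ng/mL final) plus ATP (1.25 mM final); secreted IL-1B measured by AlphaLISA after 16 hr, decreased signal indicating inhibition.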
ELG1 repair inh = blocks ELG1-dependent DNA repair in HEK293T cells | HEK293T ELG1-luciferase reporter, luminescence, 16 h; DNA damage induced by 5-fluorouridine | Potency, µM (top dose mostly 46.1 µM), for the others: at the highest dose activity change, negative = inhibition, usual class: inhibitors | actives 2.3% (n = 330,000) | AID 504467; also: potency is read from the fitted curve at half-maximal effect; nearly all actives have a fitted effect of over 55% in size
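Overnight (16 hr) co-exposure of 2,000 cells/well to 5-fluorouridine and compound at 37 °C preceded detection. Luciferase was quantified via ONE-Glo luminescence; loss of signal denotes inhibition.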
VP16 counter = inhibits Gal4-VP16 luciferase reporter, ROR gamma counter-screen | Drosophila S2 Gal4-VP16 UAS-luciferase, luminescence, 20 h | Potency, µM (doses to about 53.6 µM), for inactives: at the top dose activity, negative = inhibition, usual class: inhibitors | actives 3.5% (n = 310,000) | AID 2546;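 also: Gal4-VP16 expression switched on by copper sulfate through the metallothionein promoter; potency is read from the fitted curve at half-maximal effect; nearly all actives have a fitted effect of over 50% in size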
DT40 TDP1 no CPT = qHTS for Inhibitors of human tyrosyl-DNA phosphodiesterase 1 (TDP1): qHTS in cells in absence of CPT; DT40 Tdp1-/- hTDP1 cells, no CPT, ATP luminescence, 48 h; Potency, µM (highest dose often 46.2 µM), for inactives: at the highest dose activity change, negative = growth inhibition, actives largely listed as inhibitors; actives 15% (n = 420,000); AID 686978, 2013; also: potency is read from the fitted curve at half-maximal effect; nearly all actives have a fitted effect of over 55% in size
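DT40 Tdp1-/-;hTDP1 cells, no CPT (DMSO vehicle only), 400 cells/well; compounds pin-transferred; ≥48 hr, 37 °C; CellTiter-Glo 30 min RT dark, luminescence read.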
DT40 TDP1 CPT = growth inhibition of DT40 Tdp1-/-;hTDP1 cells with camptothecin (screen for TDP1 inhibitors); chicken DT40 Tdp1-/-;hTDP1 cells + 20 nM CPT, ATP luminescence, 48 h; Potency, µM (top dose mostly 46.2 µM), without a hit: top-dose activity change, negative = growth inhibition, actives largely listed as inhibitors; actives 12% (n = 420,000); also: potency is read from the fitted curve at half-maximal effect; nearly all actives have a fitted effect of over 55% in size
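Chicken DT40 Tdp1-/- cells complemented with human TDP1, 400 cells/well, exposed to compounds plus 20 nM camptothecin for at least 48 h at 37 C; viability read as ATP content by CellTiter-Glo luminescence.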
RORg inh = ROR gamma (mouse) transcription inhibition | Drosophila S2 Gal4-RORgamma UAS-luciferase reporter, 20 h | P51450 | Potency, µM (top dose mostly 53.6 µM), for the others: at the highest dose activity change, negative = inhibition, most hits filed as inhibitors | actives 5.4% (n = 310,000); also: potency is read from the fitted curve at half-maximal effect; nearly all actives have a fitted effect of over 60% in size
Target sequence (P51450 whole entry, looked up, the tested form may be a part): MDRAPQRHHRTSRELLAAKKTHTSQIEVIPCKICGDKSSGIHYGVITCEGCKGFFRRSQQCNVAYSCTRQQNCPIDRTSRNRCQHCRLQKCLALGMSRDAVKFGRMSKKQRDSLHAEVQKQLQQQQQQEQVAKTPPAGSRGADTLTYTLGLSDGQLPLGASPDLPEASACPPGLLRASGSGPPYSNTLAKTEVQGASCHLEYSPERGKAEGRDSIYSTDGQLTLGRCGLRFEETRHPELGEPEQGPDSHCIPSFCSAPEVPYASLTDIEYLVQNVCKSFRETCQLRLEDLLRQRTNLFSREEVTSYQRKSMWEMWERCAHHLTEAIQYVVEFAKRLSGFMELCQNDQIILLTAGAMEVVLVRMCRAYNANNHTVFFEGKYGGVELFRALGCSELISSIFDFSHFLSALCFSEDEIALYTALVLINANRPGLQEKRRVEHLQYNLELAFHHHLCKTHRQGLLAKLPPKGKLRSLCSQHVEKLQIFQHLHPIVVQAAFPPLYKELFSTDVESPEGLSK
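Luciferase reporter read in Schneider cells carrying Gal4-RORγ (mouse) and UAS-Photinus luciferase; cells given compound 1 h before 700 uM copper sulfate induction, then incubated 20 h at ambient temperature.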
An asterisk follows results filed as active; ? = inconclusive; nt = no result shown; [ ] = remark or other dose. Unless noted, calls follow the shape of the dose curve; as a rule, active = well fitted curve in the direction sought with a large enough effect; inconclusive = small, poorly fitted or top-dose-only effect, or another doubt; inactive = no such curve, though single readings can be large; an effect the other way counts as inactive or inconclusive. % is scaled to controls: 0 for no effect and ±100 for the full control effect.

SMILES	IL1B secr inh	ELG1 repair inh	VP16 counter	DT40 TDP1 no CPT	DT40 TDP1 CPT	RORg inh
Cc1nc2ccccn2c1C(=O)NC1CCCc2ccccc21 (stereo not given)	55.0	?	12.6µM*	7.31µM*	7.31µM*	?
Cn1c(CC(=O)Nc2ccc(F)cc2)c(Sc2ccccc2)c2ccccc21	29.7	-0.2%	-21.1%	-16.2%	?	2.0%
CC(C)(C)c1ccc(C(=O)NCc2cccnc2)cc1	15.7	?	3.7%	?	-18.5%	?
COCCNC(=S)Nc1ccc2nsnc2c1	20.2	4.1%	27.9%	-18.1%	?	-35.7%
CC(=O)NCCCc1nc2ccccc2n1Cc1ccc(C)cc1	-15.9	11.6%	7.4%	-3.7%	-7.7%	36.0%
CCCCCCCCNC(=O)c1cccnc1SCC(=O)Nc1ccccc1OC	15.0	-4.6%	-11.0%	20.6µM*	?	-10.1%
O=C(Nc1cccc(F)c1)c1ccc(-c2ccccc2C(F)(F)F)o1	nt	23.6%	17.7%	nt	nt	11.4%
COC(=O)c1cnc(Oc2ccc(NC(=O)NC(=O)c3c(OC)cccc3OC)cc2)cc1C(F)(F)F	47.2	?	-9.3%	1.3µM*	1.16µM*	33.1%
Cc1ccccc1C(=O)N1CCc2c([nH]c3ccccc23)C1C(F)(F)F (stereo not given)	-54.7*	13µM*	6.7%	?	?	0.6%
COc1cccc2[nH]c3c(Cl)ncnc3c12	nt	-14.5%	?	?	-19.7%	-19.1%
CCCCNc1nc(C)nc2c1nc(-c1ccccc1)n2CCCN1CCCCC1C (stereo not given)	nt	nt	-6.8%	nt	nt	-20.5%
Cc1nc(N)sc1-c1csc(Nc2cccc(O)c2)n1	-24.6	-27.0%	2.8%	?	?	-23.7%
CCOc1ccc(C2=CC(c3cc(Br)ccc3F)n3ncnc3N2)cc1Cl (stereo not given)	nt	nt	nt	18.4µM*	14.6µM*	nt
Cc1ccn2c(NC(=O)c3cccs3)c(-c3ccccc3)nc2c1	-2.4	?	2.6%	?	-25.1%	11.1%
COC(=O)C(Cc1c[nH]c2ccccc12)NC(=O)COc1cccc(C)c1 (stereo not given)	nt	nt	nt	?	-19.6%	nt
O=C(CN1CCCC(O)C1)N1c2ccccc2Sc2ccc(C(F)(F)F)cc21 (stereo not given)	2.6	5.4%	-20.1%	-20.3%	-10.6%	?
COCc1ccc(C(=O)N2CCCC(CNC(=O)c3ccc(F)cc3)C2)o1 (stereo not given)	-7.4	0.0%	6.0%	-1.6%	13.4%	13.4%
CC(C)Cn1c2c(c(O)c(C(=O)Nn3c(Cc4ccccc4)nc4ccccc4c3=O)c1=O)CCCC2	22.5	-2.4%	-9.3%	3.66µM*	5.17µM*	-20.2%
CC(=O)Nc1cccc(/C(C)=N/NC(=S)NC(C)C)c1	-27.3	?	?	4.61µM*	3.66µM*	7.94µM*
O=C1CSC(c2cccnc2)N1CCc1ccccn1 (stereo not given)	14.5	?	11.2µM*	-1.4%	0.6%	?
C=CC[C@@H]1C=C[C@H](ON=C(C)C)[C@H](CO)O1	nt	nt	-8.4%[10 µM]	nt	nt	-8.1%[10 µM]
COc1ccc(C(=O)/C=C/Nc2ccc(S(=O)(=O)Nc3cc(OC)nc(OC)n3)cc2)c(OC)c1	-15.8	7.3%	-4.8%	?	0.3%	?
Brc1cc2c(cc1Br)OCCOCCOCCOCCO2	0.0	-8.5%	1.4%	10.3µM*	14.6µM*	27.0%
COc1ccc(N(CC(=O)Nc2ccc3c(c2)OCO3)S(=O)(=O)c2ccc(C)cc2)cc1OC	24.3	25.9µM*	-6.2%	?	?	4.8%
CC(C)C[C@@H](CN1CCC[C@H]1CN1C(=O)C(=O)NC[C@@H]1Cc1ccccc1)N1C[C@H](Cc2ccc(O)cc2)N(CCc2ccccc2)C(=O)C1=O	-16.6	nt	nt	?	?	nt
